# Test results from PubChem BioAssay (NCATS).
# Values joined by “and” are separate entries in the source; they are usually repeats but may differ in a detail not shown here. Identical values can stand only once. Records with an inconclusive call do not appear. Some compounds were tested as several samples or in several runs, with calls that do not always agree. Active and inactive are the calls of the source. Unless noted, calls follow the shape of the dose curve; as a rule, active = well fitted curve in either direction with a large enough effect (not every such curve was filed as active); inconclusive = small, poorly fitted or top-dose-only effect, or another doubt; inactive = flat fitted curve, though single readings scatter. Peptide text beside a SMILES is read from it.
# Assays:
# [1] = molecular target: Cytochrome P450 1A2 (Homo sapiens) (UniProt P05177); assay: p450-cyp1a2 (AID 410; calls by dose curve; also: potency is read from the fitted curve at half-maximal effect;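 as to activity change, negative = inhibition: -100% = full effect of reference inhibitor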)
# Cytochrome P450 1A2 (Homo sapiens), sequence (P05177 whole entry, looked up): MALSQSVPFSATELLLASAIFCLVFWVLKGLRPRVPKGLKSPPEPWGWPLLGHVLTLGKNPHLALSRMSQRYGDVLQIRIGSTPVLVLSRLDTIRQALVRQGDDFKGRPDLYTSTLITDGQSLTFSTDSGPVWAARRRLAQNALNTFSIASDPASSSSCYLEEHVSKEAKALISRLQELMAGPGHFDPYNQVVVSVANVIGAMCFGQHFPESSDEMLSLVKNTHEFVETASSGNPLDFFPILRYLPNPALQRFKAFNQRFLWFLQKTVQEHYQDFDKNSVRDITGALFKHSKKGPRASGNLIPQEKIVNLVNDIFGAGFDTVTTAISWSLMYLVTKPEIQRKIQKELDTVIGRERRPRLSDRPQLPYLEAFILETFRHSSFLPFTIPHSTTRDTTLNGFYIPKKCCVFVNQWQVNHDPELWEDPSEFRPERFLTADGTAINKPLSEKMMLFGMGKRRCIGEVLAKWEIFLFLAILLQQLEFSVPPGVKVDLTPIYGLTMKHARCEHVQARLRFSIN
# Procedure, shortened: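 Luminescent readout of luciferin formed from Luciferin-ME by human CYP1A2; data normalized against complete inhibition by 57 uM furafylline. Enzyme 20nM, substrate 100uM at Km, 100mM KPO4 buffer, 60 min reaction at room temperature.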
# [2] = Cell Viability - BJ (AID 421; calls by dose curve;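 also: potency is read from the fitted curve at half-maximal effect; cells exposed to compound for 40 hours at 37 °C before readout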); conditions: BJ fibroblast viability, qHTS
# Procedure, shortened: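 Cytotoxicity in human BJ foreskin fibroblasts is scored as loss of cellular ATP after a 40-hour exposure, measured by luciferase luminescence. Controls are DMSO and 100 uM tamoxifen.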
# [3] = Cell Viability - Jurkat (AID 426;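 active = dose-dependent loss of cell ATP signal giving a full or clear fitted curve, ranked by lower potency value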;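 also: potency is read from the fitted curve at half-maximal effect; cells exposed to compound for 40 hours at 37 °C before ATP read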); conditions: qHTS
# Procedure, shortened: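 qHTS, 1536-well; Jurkat E6-1, 5000 cells/well, complete medium; cpd 40 hr, 37 °C; CellTiter-Glo 20 min RT; luminescence. AC50 by Hill fit.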
# [4] = Cell Viability - Hek293 (AID 427;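 active = compounds whose dose-response curve shows a full or clear partial loss of cell viability, called from curve shape rather than a numeric limit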;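 also: potency is read from the fitted curve at half-maximal effect; cells exposed to compound for 40 hours at 37 °C before reading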); conditions: qHTS
# Procedure, shortened: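 qHTS, human embryonic kidney (adenovirus-transformed) cells; 40 hr cpd, 37 °C; CellTiter-Glo ATP luminescence. Norm: DMSO = 0, 100 uM tamoxifen = 100% inhibition. Hill-fit AC50.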
# [5] = Cell Viability - HepG2 (AID 433; calls by dose curve;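 also: potency is read from the fitted curve at half-maximal effect; cells exposed to compound for 40 hours; potency for ATP loss meaning cytotoxicity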); conditions: qHTS
# Procedure, shortened: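 HepG2 hepatocellular carcinoma cells (1500/well) were treated with compounds for 40 h at 37 °C in complete medium; intracellular ATP was read by CellTiter-Glo luminescence. Data were normalized to DMSO and 100 uM tamoxifen, and AC50 came from Hill fits.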
# [6] = Cell Viability - MRC5 (AID 434; calls by dose curve;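 also: potency is read from the fitted curve at half-maximal effect; cells exposed to compound for 40 hours at 37 °C; potency reflects cytotoxicity seen as loss of intracellular ATP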); conditions: MRC5 lung fibroblast viability, qHTS
# Procedure, shortened: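 MRC5 normal human lung fibroblasts (1500/well) were treated with compounds for 40 hr at 37 °C in complete medium, and viable cells were measured as intracellular ATP by CellTiter-Glo luminescence. AC50 came from Hill fits, normalized to DMSO and 100 uM tamoxifen.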
# [7] = NFAT Signaling Pathway (AID 444); conditions: Jurkat NFAT-bla M1, carbachol, beta-lactamase ratio, 5 h;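 also: carbachol stimulus at about its EC50 of 1 µM final; % is scaled to controls: 0 for no effect and ±100 for the full control effect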
# Procedure, shortened: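 Jurkat cells carrying an NFAT-driven β-lactamase reporter and co-transfected muscarinic M1 receptor were treated with compound plus carbachol (1 uM final, an EC50 level) for 5 h at 37 °C. CCF4 loading followed for 1 h at RT; 460/530 nm ratio gave %activity.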
# [8] = Stat Signaling Pathway (AID 446);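 also: ME-180 cervical cancer cells given 40 pM IL-6 alongside compound; SIE-controlled beta-lactamase reporter measured as 460/530 nm FRET emission ratio; % is scaled to controls: 0 for no effect and ±100 for the full control effect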
# Procedure, shortened: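 Screening format detects activators and inhibitors alike: ME-180 SIE-bla cells stimulated at 40 pM IL-6 for 5 hrs with compound, then dual-emission beta-lactamase read at 405 nm excitation.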
# [9] = AP1 Signaling Pathway (AID 357);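 also: ME-180 reporter cells stimulated with EGF at its EC50 level; % is scaled to controls: 0 for no effect and ±100 for the full control effect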
# Procedure, shortened: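 Titration-series screen for positive or negative modulators of EC50 EGF-induced signaling in ME-180 cells carrying an AP-1-driven beta-lactamase reporter. After 5 hours at 37 degrees Celsius, CCF4 460nm/530nm emission ratio gave %Activity; AC50 values derived.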
# [10] = molecular target: Glucocorticoid receptor (Homo sapiens) (UniProt P04150); assay: GR-GFP Redistribution (AID 450;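 active = compounds whose dose series gives a full or clear partial fitted curve of increased nuclear translocation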; also: potency is read from the fitted curve at half-maximal effect); conditions: U2OS GR-GFP nuclear translocation, laser cytometry, 2 h
# Glucocorticoid receptor (Homo sapiens), sequence (P04150 whole entry, looked up): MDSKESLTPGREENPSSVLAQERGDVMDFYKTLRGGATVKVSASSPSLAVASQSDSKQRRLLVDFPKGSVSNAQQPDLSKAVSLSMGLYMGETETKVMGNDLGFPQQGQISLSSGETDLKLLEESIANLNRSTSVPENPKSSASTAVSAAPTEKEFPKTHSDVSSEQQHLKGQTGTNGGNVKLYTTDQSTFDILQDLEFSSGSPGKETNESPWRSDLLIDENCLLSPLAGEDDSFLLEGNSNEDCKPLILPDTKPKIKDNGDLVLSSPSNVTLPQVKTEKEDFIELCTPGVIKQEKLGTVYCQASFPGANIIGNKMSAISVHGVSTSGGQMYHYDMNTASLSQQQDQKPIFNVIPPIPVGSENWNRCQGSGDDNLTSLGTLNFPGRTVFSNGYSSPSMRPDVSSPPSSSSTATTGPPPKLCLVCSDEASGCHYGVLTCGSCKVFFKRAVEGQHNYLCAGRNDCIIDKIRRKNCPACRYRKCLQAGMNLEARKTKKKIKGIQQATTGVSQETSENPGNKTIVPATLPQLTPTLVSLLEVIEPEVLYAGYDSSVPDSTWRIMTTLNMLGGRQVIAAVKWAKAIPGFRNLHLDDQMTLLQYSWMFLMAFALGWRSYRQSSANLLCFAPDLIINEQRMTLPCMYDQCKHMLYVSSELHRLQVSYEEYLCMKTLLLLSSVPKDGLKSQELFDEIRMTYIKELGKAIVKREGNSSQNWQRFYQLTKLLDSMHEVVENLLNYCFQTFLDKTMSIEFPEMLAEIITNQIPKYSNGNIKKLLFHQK
structure (smiles),measurement,setting,value
CCCc1cc(=O)[nH]c(=S)[nH]1,Potency,[1],inactive
same,Potency,[2],> 92 µM (inactive)
same,Potency,[3],> 92 µM (inactive)
same,Potency,[4],> 92 µM (inactive)
same,Potency,[5],> 92 µM (inactive)
same,Potency,[6],> 92 µM (inactive)
same,"activity change, negative = inhibition",[7]; at 17.2 µM (top of the series),-2.4% (inactive) and 6.45% (inactive)
same,outcome,[8],inactive
NC(=NCc1ccccc1)NC(=O)c1nc(Cl)c(N)nc1N,outcome,[9],inactive
same,Potency,[1],12.6 µM (active) and 10 µM (active)
same,"activity change, negative = inhibition",[7]; at 17.2 µM (top of the series),-15.5% (inactive)
same,"activity change, negative = inhibition",[7]; at 38 µM (top of the series),-27.8% (inactive)
same,outcome,[8],inactive
same,Potency,[10],> 46 µM (inactive) and > 20.6 µM (inactive)
NCCCCNCCCN,Potency,[1],inactive and 31.6 µM (active)
same,"activity change, negative = inhibition",[7]; at 38 µM (top of the series),-4.2% (inactive)
same,Potency,[10],> 46 µM (inactive)
O=C(O)c1cc(=O)c2c(OCC(O)COc3cccc4oc(C(=O)O)cc(=O)c34)cccc2o1,Potency,[1],inactive
same,"activity change, negative = inhibition",[7]; at 17.2 µM (top of the series),-1.1% (inactive) and -27.1% (inactive)
same,outcome,[8],inactive
CC1(C)NC(=O)N(c2ccc([N+](=O)[O-])c(C(F)(F)F)c2)C1=O,Potency,[1],12.6 µM (active) and 3.16 µM (active) and 2.51 µM (active)
same,"activity change, negative = inhibition",[7]; at 17.2 µM (top of the series),-3.85% (inactive)
same,"activity change, negative = inhibition",[7]; at 38 µM (top of the series),1.13% (inactive)
same,outcome,[8],inactive
c1ccc2[nH]c(-c3cscn3)nc2c1,Potency,[1],0.126 µM (active)
same,Potency,[2],> 92 µM (inactive)
same,Potency,[4],> 92 µM (inactive)
same,Potency,[5],> 92 µM (inactive)
same,Potency,[6],> 92 µM (inactive)
same,"activity change, negative = inhibition",[7]; at 17.2 µM (top of the series),-19.5% (inactive) and -28.1% (inactive)
same,outcome,[8],inactive
same,Potency,[10],> 20.6 µM (inactive)
CCOc1cc(CC(=O)N[C@@H](CC(C)C)c2ccccc2N2CCCCC2)ccc1C(=O)O,Potency,[1],inactive
same,"activity change, negative = inhibition",[7]; at 17.2 µM (top of the series),-1.28% (inactive)
same,outcome,[8],inactive
same,Potency,[10],2.1 µM (active)
Nc1nc(OCc2ccccc2)c2[nH]cnc2n1,Potency,[1],1 µM (active)
same,"activity change, negative = inhibition",[7]; at 38 µM (top of the series),-5.61% (inactive)
same,outcome,[8],inactive
same,Potency,[10],> 46 µM (inactive)
O=C(O)c1cccnc1Nc1cccc(C(F)(F)F)c1,Potency,[1],10 µM (active) and 5.01 µM (active)
same,"activity change, negative = inhibition",[7]; at 17.2 µM (top of the series),-16.9% (inactive) and -24.7% (inactive)
same,"activity change, negative = inhibition",[7]; at 38 µM (top of the series),5.69% (inactive)
same,outcome,[8],inactive
same,Potency,[10],> 46 µM (inactive) and > 20.6 µM (inactive)
NNc1nncc2ccccc12,Potency,[1],3.16 µM (active) and 1 µM (active)
same,"activity change, negative = inhibition",[7]; at 17.2 µM (top of the series),-29.1% (inactive)
same,"activity change, negative = inhibition",[7]; at 38 µM (top of the series),8.48% (inactive)
same,outcome,[8],inactive
same,Potency,[10],> 46 µM (inactive) and > 20.6 µM (inactive)
CN1C(C(=O)Nc2ccccn2)=C(O)c2sccc2S1(=O)=O,Potency,[1],inactive
same,"activity change, negative = inhibition",[7]; at 17.2 µM (top of the series),9.83% (inactive)
same,outcome,[8],inactive
same,Potency,[10],> 20.6 µM (inactive)
CNC[C@H](O)c1ccc(O)c(O)c1,outcome,[9],inactive
same,"activity change, negative = inhibition",[7]; at 38 µM (top of the series),1.71% (inactive) and -6.16% (inactive)
same,outcome,[8],inactive
Cc1cc(O)c2c(c1)C(=O)c1cc(O)cc(O)c1C2=O,Potency,[1],3.16 µM (active) and 398 nM (active)
same,Potency,[2],> 92 µM (inactive)
same,Potency,[6],> 92 µM (inactive)
same,"activity change, negative = inhibition",[7]; at 38 µM (top of the series),7.8% (inactive)
same,Potency,[10],> 46 µM (inactive)
CS(=O)(=O)OCCCCOS(C)(=O)=O,Potency,[2],> 92 µM (inactive)
same,Potency,[3],> 92 µM (inactive)
same,Potency,[4],> 92 µM (inactive)
same,Potency,[5],> 92 µM (inactive)
same,Potency,[6],> 92 µM (inactive)
N=C(N=C(N)N)N1CCOCC1,"activity change, negative = inhibition",[7]; at 17.2 µM (top of the series),-6.61% (inactive)
same,outcome,[8],inactive
same,Potency,[10],> 20.6 µM (inactive) and > 46 µM (inactive)
C[C@H](Cc1ccc(O)c(O)c1)[C@@H](C)Cc1ccc(O)c(O)c1,Potency,[1],31.6 µM (active)
same,Potency,[10],> 46 µM (inactive)
CCN(CC)C(=S)SSC(=S)N(CC)CC,Potency,[1],6.31 µM (active) and 1.58 µM (active)
same,Potency,[10],> 46 µM (inactive) and > 20.6 µM (inactive)
CCCCN(CCCC)CCC(O)c1cc2c(Cl)cc(Cl)cc2c2cc(C(F)(F)F)ccc12 (stereo not given),"activity change, negative = inhibition",[7]; at 17.2 µM (top of the series),14.4% (inactive)
same,outcome,[8],inactive
same,Potency,[10],> 20.6 µM (inactive)
COc1ccc2cc([C@H](C)C(=O)O)ccc2c1,"activity change, negative = inhibition",[7]; at 17.2 µM (top of the series),-15.8% (inactive) and 6.69% (inactive) and 9.43% (inactive)
same,"activity change, negative = inhibition",[7]; at 38 µM (top of the series),0.0959% (inactive)
same,outcome,[8],inactive
CC1Cc2ccccc2N1NC(=O)c1ccc(Cl)c(S(N)(=O)=O)c1 (stereo not given),"activity change, negative = inhibition",[7]; at 17.2 µM (top of the series),6.17% (inactive)
same,outcome,[8],inactive
O=c1ccc2ccc(O)c(O)c2o1,"activity change, negative = inhibition",[7]; at 38 µM (top of the series),-9.14% (inactive)
same,outcome,[8],inactive
same,Potency,[10],> 46 µM (inactive)
CCCCC(CC)COC(=O)C(C#N)=C(c1ccccc1)c1ccccc1 (stereo not given),Potency,[2],> 92 µM (inactive)
same,Potency,[3],> 92 µM (inactive)
same,Potency,[4],> 92 µM (inactive)
same,Potency,[5],> 92 µM (inactive)
same,Potency,[6],> 92 µM (inactive)
CC(C)[N+]1(C)[C@@H]2CC[C@H]1CC(OC(=O)C(CO)c1ccccc1)C2 (stereo not given in full),"activity change, negative = inhibition",[7]; at 17.2 µM (top of the series),-79.9% (active)
same,outcome,[8],inactive
Cc1cc(=O)oc2cc(O)ccc12,Potency,[1],3.98 µM (active)
same,outcome,[8],inactive
CC(C)c1ccc2c(c1)c(SC(C)(C)C)c(CC(C)(C)C(=O)O)n2Cc1ccc(Cl)cc1,Potency,[1],25.1 µM (active) and 31.6 µM (active)
same,Potency,[10],> 46 µM (inactive)
Cc1nc2n(c(=O)c1CCN1CCC(c3noc4cc(F)ccc34)CC1)CCCC2,Potency,[1],inactive
same,outcome,[8],inactive
CN1CCC(=C2c3ccccc3CCc3sccc32)CC1,Potency,[1],inactive
same,outcome,[8],inactive
COC(=O)[C@H](Cc1ccccc1)NC(=O)[C@@H](N)CC(=O)O (H-Asp-Phe-OMe),Potency,[2],> 92 µM (inactive)
same,Potency,[3],> 92 µM (inactive)
same,Potency,[4],> 92 µM (inactive)
same,Potency,[5],> 92 µM (inactive)
same,Potency,[6],> 92 µM (inactive)
